Measured values taken from the supplement of paper PMC10720658.
± gives the standard deviation of the averaged measurements.

Tested on: AEK1 (Tb927.3.2440)
Experiment: percent reduction in TR-FRET probe signal relative to DMSO control; higher = stronger displacement of ATP-site probe (binding)
Conditions: 1 µM; incubation time 1 h

SMILES	percent reduction in TR-FRET probe signal [%]
COc1cc2nccc(Oc3ccc(NC(=O)C4(C(=O)Nc5ccc(F)cc5)CC4)cc3)c2cc1OC	-3.97 ± 6.1
Cc1ccc(C(=O)Nc2ccc(CN3CCN(C)CC3)c(C(F)(F)F)c2)cc1C#Cc1cnc2[nH]ncc2c1	29.4 ± 11
O=C1Nc2cc(Br)ccc2/C1=C1/Nc2ccccc2/C1=N\O	2.19 ± 11
OCCn1cc(-c2ccc3c(c2)CC/C3=N\O)c(-c2ccncc2)n1	-6.91 ± 7.5
Cl.N=C(N)NC(=N)NCCc1ccccc1 [Phenformin HCl]	12.1 ± 8.3
CC[C@@H]1C(=O)N(C)c2cnc(Nc3ccc(C(=O)NC4CCN(C)CC4)cc3OC)nc2N1C1CCCC1	-1.92 ± 12
COc1ccc(C(=O)Nc2sc3c(c2C(N)=O)CCCC3)cc1OC	1.85 ± 1.5
O=C1Nc2ccccc2/C1=C1\Nc2ccccc2C1=O [Indirubin]	-2.5 ± 6.6
C[C@@H](Oc1cc(-c2cnn(C3CCNCC3)c2)cnc1N)c1c(Cl)ccc(F)c1Cl	35.4 ± 13
O=C(Nc1cccc(Nc2ncc(Br)c(NCCc3cnc[nH]3)n2)c1)N1CCCC1	52.9 ± 12
CCNC(=O)Nc1ccc(-c2nc3c(c(N4CCOC[C@@H]4C)n2)CCN(C2COC2)C3)cc1	13.6 ± 12
CS(=O)(=O)c1cccc(CNc2nc(Nc3ccc4c(c3)CCC(=O)N4)ncc2C(F)(F)F)c1	39.5 ± 13
CNC(=O)c1nn(C)c2c1C(C)(C)Cc1cnc(Nc3ccc(N4CCN(C)CC4)cc3)nc1-2	-3.55 ± 7.5
Cc1ncc(-c2ccnc(Nc3ccc(S(C)(=O)=O)cc3)n2)n1C(C)C	-3.5 ± 1.6
